Hits are enriched below; roughly 19% of the tested compounds scored in any of these assays.
DT40 TDP1 no CPT = qHTS for Inhibitors of human tyrosyl-DNA phosphodiesterase 1 (TDP1): qHTS in cells in absence of CPT | DT40 Tdp1-/- hTDP1 cells, no CPT, ATP luminescence, 48 h | Potency, µM (series often up to 46.2 µM), without a hit: at the top dose activity change, negative = growth inhibition, actives largely listed as inhibitors | 420,000 tested, 15% active | AID 686978, 2013; also: potency is read from the fitted curve at half-maximal effect; nearly all actives have a fitted effect of over 55% in size
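Cells were dispensed at 400 per well, compounds added by pin tool, plates incubated ≥48 hr at 37 °C, then CellTiter-Glo added for 30 min at room temperature before luminescence reading. Line: DT40 Tdp1-/- complemented with hTDP1; camptothecin omitted.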
DT40 TDP1 CPT = DT40-hTDP1 cell growth loss with CPT | Potency, µM (highest dose often 46.2 µM), for inactives: at the highest dose activity change, negative = growth inhibition, hits mostly inhibitors | chicken DT40 Tdp1-/-;hTDP1 cells + 20 nM CPT, ATP luminescence, 48 h | 420,000 tested, 12% active; also: potency is read from the fitted curve at half-maximal effect; nearly all actives have a fitted effect of over 55% in size
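Chicken DT40 Tdp1-/- cells stably complemented with human TDP1 were seeded at 400 cells/well in medium containing 20 nM camptothecin, exposed to pin-transferred compounds, and grown at 37 °C for at least 48 hr. Viability was read as ATP luminescence.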
HT1080 IDH1KD tx = HT-1080 IDH1 knockdown cell toxicity (counter line). 360,000 tested, 2% active. HT-1080 IDH1 knockdown viability, ATP luminescence, 48 h. AID 686971. Potency, µM (doses to about 46.1 µM), for inactives: at the highest dose activity, negative = toxicity, usual class: cytotoxic;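 also: potency is read from the fitted curve at half-maximal effect; 0% = DMSO wells and -100% = cell-free medium wells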
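IDH1KD HT-1080 cells, 750/well, RPMI + 5% FBS; compound pinned after 2 h settling; 48 h, 37 °C; CellTiter-Glo luminescence; % activity normalised to DMSO and no-cell wells; curves fitted, classed by r2 and efficacy.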
IL1B secr inh = inhibitors of inflammasome signaling (IL-1 beta secretion). THP-1 LPS/ATP IL-1B secretion, AlphaLISA, 16 h; stronger effect = lower value. activity change, % at 57.5 µM. 360,000 tested, 4.7% active. AID 743279; in the data active = activity change below about -50%; inconclusive = mostly about -30% to -49%
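Secreted IL-1B measured by AlphaLISA bead assay after 16 h compound exposure of THP-1 cells; compounds (final up to 57.5 uM) added 1 h before LPS (250 ng/mL) and ATP (1.25 mM) stimulation; lower signal means less secretion.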
HT1080NT lethal = kills 2HG-producing HT-1080-NT fibrosarcoma cells; AID 686970; Potency, µM (top dose mostly 46.1 µM), inactives show at the highest dose activity, negative = less viability, hits mostly cytotoxic; 360,000 tested, 1.6% active; HT-1080-NT fibrosarcoma viability, CellTiter-Glo ATP luminescence, 48 h;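 also: NT is the 2HG producing partner of a matched IDH1 knockdown line; potency is read from the fitted curve at half-maximal effect; 0% = DMSO-treated cells and -100% = media-only wells without cells; nearly all actives have a fitted effect of over 55% in size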
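Viability of the 2HG-overproducing fibrosarcoma line after 48 hours of compound exposure at 37 degrees C was determined by luminescence with CellTiter-Glo, and concentration-effect curves were then fitted and categorized.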
Starred values were filed as active, the others as inactive; i = inactive; ? = inconclusive; / = not tested or not shown; ! = repeats disagree; [ ] = another dose, or the depositor's remark. Unless noted, calls follow the shape of the dose curve; as a rule, active = well fitted curve in the direction sought with a large enough effect; inconclusive = small, poorly fitted or top-dose-only effect, or another doubt; inactive = no such curve, though single readings can be large; an effect the other way counts as inactive or inconclusive. Unless noted, % is scaled to controls: 0 for no effect and ±100 for the full control effect.

SMILES	DT40 TDP1 no CPT	DT40 TDP1 CPT	HT1080 IDH1KD tx	IL1B secr inh	HT1080NT lethal
CC(C)C(NC(=O)c1ccc(C(C)(C)C)cc1)C(=O)Nc1cccc(S(N)(=O)=O)c1 (configuration not stated)	-2.9%	4.6%	-2.6%	-52.0*	?
O=C(CSCC(=O)NN=Cc1ccccc1)NN=Cc1ccccc1	-26.7%	-11.8%	2.0%	-0.8	-3.0%
Cn1nnc2cc(C(=O)NC3CCCCC3)ccc21	-0.7%	4.7%	15.2%	29.8	20.6%
CC(C)C(NC(=O)c1ccc(F)cc1)C(=O)N1CCC1 (configuration not stated)	1.3%	-7.2%	-9.6%	31.7	-2.2%
COc1ccc(CNCC(O)COc2cccc3c2OC(C)(C)C3)cc1 (configuration not stated)	8.2µM*	9.2µM*	-29.0%	?	?
CC(=O)c1sc(NC(=O)C2CCCN2S(=O)(=O)c2ccccc2F)nc1C (configuration not stated)	0.0%	-20.6%	-2.1%	21.1	7.7%
CCc1cc(C(=O)N2CCCc3ccccc32)sc1C	-22.5%	?	9.6%	12.4	6.3%
Cc1ccc(S(=O)(=O)NCCC(=O)NNC(=O)c2ccccc2O)cc1C	?	?	-14.6%	24.5	-19.2%
COc1cccc(-c2nc(CS(=O)CC(=O)NCCc3ccccc3)c(C)o2)c1 (configuration not stated)	?	?	-1.6%	30.3	-3.8%
CCOC(=O)c1ccc(NC(=O)COc2ccccc2CNCCc2ccccc2)cc1	?	?	?	-87.9*	?
O=c1c2c3nc4ccccc4nc3n(/N=C/c3ccco3)c2ncn1CCC1=CCCCC1	20.6µM*	16.4µM*	-2.3%	-29.3	4.5%
COC(=O)c1ccc(CSc2nc3c([nH]c4ccccc43)c(=O)n2-c2ccc(OC)cc2)o1	18.4µM*	18.4µM*	/	/	/
CC(=O)N1CC2([N+](=O)[O-])CN(C(C)=O)CC([N+](=O)[O-])(C1)C2(C)C	-1.3%	-1.6%	-5.2%	-18.0	-16.7%
O=C(CCN1C(=O)C2C3C=CC(C3)C2C1=O)Nc1ccccn1 (configuration not stated)	-4.8%	-2.4%	-1.0%	15.8	-1.9%
COc1ccc(NC(C)C(=O)Nc2ccc(C(C)(C)C)cc2)cc1Cl (configuration not stated)	?	29.1µM*	?	-53.7*	?
COc1c2c(cc3oc(=O)c4c5ccc(O)cc5oc4c13)OC(C)(C)CC2	16.4µM*	16.4µM*	-3.5%	-14.7	-0.2%
Clc1nc(NCc2cccs2)c2[nH]cnc2n1	11.2µM*	12.6µM*	/	/	/
COC(=O)c1cc2oc(C)cc2n1Cc1ccc(Br)cc1F	-22.4%	-3.6%	/	/	/
Cc1ccc(-c2nnn(CC(=O)N(c3ccccc3F)C(C(=O)NCC3CCCO3)c3c[nH]c4ccccc34)n2)cc1 (configuration not stated)	?	?	-23.9%	?	-19.7%
Nc1ncnc2c(C3OC(CO)C(O)C3O)scc12 (configuration not stated)	0.0164µM*	0.0116µM*	0.0366µM*	-115.6*	0.259µM*
CCCCC1=CC2=CC(=O)C(C)(OC(=O)CC)C(=O)C2=CN1c1ccc(OC)cc1 (configuration not stated)	?	25.9µM*	-2.3%	25.3	-4.5%
CCCc1c(C(=O)N/N=C(\C)c2ccccn2)nnn1-c1nonc1N	1.64µM*	2.59µM*	?	97.7	?
CC(C)CC(=O)Nc1nnc(SCC(=O)NCC2CCCO2)s1 (configuration not stated)	-16.7%	3.9%	2.6%	i	-2.4%
N#Cc1cc(Nc2c(N)nc[nH]c2=O)c([N+](=O)[O-])cc1C#N	?	-8.0%	-13.3%	24.0	-4.5%
Cc1ccc(/C=c2\sc3nc(-c4ccco4)nn3c2=O)o1	23.1µM*	-73.2%	-9.1%	17.6	-14.4%
SMILES	DT40 TDP1 no CPT	DT40 TDP1 CPT	HT1080 IDH1KD tx	IL1B secr inh	HT1080NT lethal
CCOCCn1c(=NC(=O)c2ccc(S(=O)(=O)N3CCOCC3)cc2)sc2cc(S(N)(=O)=O)ccc21	?	?	-10.8%	43.0	-0.3%
CC[C@@]12C(=O)N(c3ccc(OC)cc3)C(=O)N1[C@H](c1ccc(Cl)cc1)[C@@H]1C(=O)N(C3CCCCC3)C(=O)[C@@H]12	?	20.6µM*	4.8%	?	4.7%
COc1ccc(-c2noc(CSc3nnc(Cc4ccccc4)n3-c3cccc(C)c3)n2)cc1OC	20.6µM*	16.4µM*	?	-64.2*	?
COc1ccc2c(C)cc(=O)oc2c1C	-12.0%	-15.7%	6.3%	4.1	9.7%
CCOC(=O)N1CCN(c2c(NCCCN3CCCCCC3)c(=O)c2=O)CC1	6.9%	12.5%	-1.5%	8.5	-1.7%
COc1ccc(N=c2nc(-c3ccccc3)n(-c3ccc(C)cc3)s2)cc1	3.16µM*	4.47µM*	/	/	/
O=C1c2cc([N+](=O)[O-])ccc2-c2cc(Cl)c(NC(=O)C(F)(F)F)cc21	?	?	0.0%	11.1	0.1%
O=C(CSc1nnc2scc(-c3ccc(Cl)cc3)n12)Nc1ccccc1F	?	-18.5%	/	/	/
O=S(=O)(NCC1CCN(c2ccc(S(=O)(=O)N3CCOCC3)cc2)CC1)c1ccccc1	?	-22.4%	-0.1%	-13.3	-20.3%
Cc1csc(Sc2ccc(C(=O)OCC(=O)Nc3ccc(OC(F)(F)F)cc3)cc2[N+](=O)[O-])n1	?	-13.8%	-4.8%	-9.5	0.1%
O=C(c1n[nH]c2c1CCCC2)N1CCC(n2c(C3CCCO3)nc3ccccc32)CC1 (configuration not stated)	-25.7%	-6.2%[9.04 µM]	/	/	/
Cc1ccc(-c2c(CN3CCN(c4cccc(C)c4C)CC3)csc2C)cc1	20.6µM*	14.6µM*	/	/	/
CCCN(C(=O)CCc1ccc(OC)cc1)c1c(N)n(Cc2ccccc2)c(=O)[nH]c1=O	5.6%	-4.3%	1.2%	-3.2	4.0%
Cc1ccc(NC(=O)c2c(C)oc3ccc(O)c(CN4CCCCC4)c23)c(C)c1	16.4µM*	11.6µM*	/	/	/
COc1cc(C)nc2nc(SCc3ccccc3)nn12	-14.4%	0.4%	18.9%	11.3	14.8%
COc1ccc(C(CNC(=O)c2cc3ccccc3o2)N2CCCC2)cc1 (configuration not stated)	?	?	-2.9%	-2.2	-0.3%
NNc1nnc(-c2ccccc2)c(-c2ccccc2)n1	16.4µM*	13µM*	?	7.6	?

Compound activity: PubChem, National Center for Advancing Translational Sciences (NCATS)
